The values below come from paper PMC5700166.

Changes are numbered by the printed parent chain.

Holding throughout (assay): protein-binding microarray (PBM); PBM: ~300 nM protein, 6 mM HEPES pH 7.8, 80 mM KCl, 0.5 mM EDTA, 0.5 mM EGTA, 6% glycerol, 35 ng/ul poly-dIdC, 1% milk, 1 h, room temperature; Ap Aiptasia and Nv Nematostella (sea anemones) / Co Capsaspora / Aq Amphimedon (sponge) / Dm Drosophila / Hu human; RHD is the Rel homology domain; high values mean tight binding
Details in all cases: dsDNA, one strand shown

Experiment [1] addresses T1, GST-Ap-NF-kB RHD (Exaiptasia pallida (Aiptasia), UniProt A0A913YAJ5 2-422).
T1 sequence: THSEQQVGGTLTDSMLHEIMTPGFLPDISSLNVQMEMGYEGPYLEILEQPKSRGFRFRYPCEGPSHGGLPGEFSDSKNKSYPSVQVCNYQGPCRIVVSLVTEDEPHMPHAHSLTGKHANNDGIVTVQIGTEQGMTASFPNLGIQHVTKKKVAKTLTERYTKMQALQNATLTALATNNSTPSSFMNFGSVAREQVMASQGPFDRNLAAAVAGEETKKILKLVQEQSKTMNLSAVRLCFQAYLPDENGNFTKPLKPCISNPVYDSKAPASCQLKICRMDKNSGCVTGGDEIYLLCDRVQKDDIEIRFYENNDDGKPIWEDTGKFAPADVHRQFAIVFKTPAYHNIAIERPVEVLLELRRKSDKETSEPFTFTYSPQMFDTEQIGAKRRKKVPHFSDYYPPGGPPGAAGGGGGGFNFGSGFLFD

For experiment [2], the target named is T2, GST-Nv-NF-kB (Cys allele) (Nematostella vectensis, UniProt E5G601 2-411).
T2 sequence: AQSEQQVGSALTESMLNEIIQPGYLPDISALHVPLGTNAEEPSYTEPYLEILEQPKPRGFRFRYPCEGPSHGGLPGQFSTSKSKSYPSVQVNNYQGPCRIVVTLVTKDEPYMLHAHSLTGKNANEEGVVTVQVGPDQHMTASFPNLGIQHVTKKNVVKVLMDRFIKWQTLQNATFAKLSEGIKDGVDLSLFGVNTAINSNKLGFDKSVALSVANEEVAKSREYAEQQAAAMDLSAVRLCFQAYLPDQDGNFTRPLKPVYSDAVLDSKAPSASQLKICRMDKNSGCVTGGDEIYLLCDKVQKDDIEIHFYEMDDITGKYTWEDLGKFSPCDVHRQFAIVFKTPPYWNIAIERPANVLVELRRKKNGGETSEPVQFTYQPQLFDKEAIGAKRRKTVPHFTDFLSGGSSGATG

Experiment [3] deals with T3, GST-Nv-NF-kB (Ser allele) (Nematostella vectensis, UniProt A7UNT2 2-411).
T3 sequence: T2 sequence with Q21R, C66S, S207N, E215Q, V217A, E225K, A268E, D399E

Experiment [4] addresses T4, GST-Co-NF-kB (Capsaspora owczarzaki, UniProt F1ARL5 200-546).
T4 sequence: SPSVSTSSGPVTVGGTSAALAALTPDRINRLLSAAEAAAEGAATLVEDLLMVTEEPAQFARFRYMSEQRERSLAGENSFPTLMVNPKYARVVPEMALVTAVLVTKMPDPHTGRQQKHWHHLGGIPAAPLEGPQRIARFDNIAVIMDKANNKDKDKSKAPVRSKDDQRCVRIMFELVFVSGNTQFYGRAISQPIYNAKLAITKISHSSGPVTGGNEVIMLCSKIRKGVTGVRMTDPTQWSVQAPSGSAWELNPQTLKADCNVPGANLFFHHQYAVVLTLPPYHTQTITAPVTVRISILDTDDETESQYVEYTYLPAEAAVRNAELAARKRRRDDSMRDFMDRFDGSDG

The target in experiment [5] is T5, GST-Dm-Relish (Drosophila melanogaster, UniProt Q94527 99-473).
T5 sequence: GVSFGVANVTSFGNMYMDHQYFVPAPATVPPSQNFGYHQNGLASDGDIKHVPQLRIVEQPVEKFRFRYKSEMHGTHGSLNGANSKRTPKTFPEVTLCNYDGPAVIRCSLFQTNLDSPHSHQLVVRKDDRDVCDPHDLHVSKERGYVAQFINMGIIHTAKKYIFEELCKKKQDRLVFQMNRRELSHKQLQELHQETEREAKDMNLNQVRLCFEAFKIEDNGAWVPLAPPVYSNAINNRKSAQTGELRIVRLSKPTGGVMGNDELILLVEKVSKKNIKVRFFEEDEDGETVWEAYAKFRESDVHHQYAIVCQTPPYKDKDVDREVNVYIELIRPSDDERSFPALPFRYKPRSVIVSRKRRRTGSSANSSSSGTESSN

In experiment [6] the target is T6, GST-Aq-NF-kB (Amphimedon queenslandica, UniProt A9Y5G7 2-389).
T6 sequence: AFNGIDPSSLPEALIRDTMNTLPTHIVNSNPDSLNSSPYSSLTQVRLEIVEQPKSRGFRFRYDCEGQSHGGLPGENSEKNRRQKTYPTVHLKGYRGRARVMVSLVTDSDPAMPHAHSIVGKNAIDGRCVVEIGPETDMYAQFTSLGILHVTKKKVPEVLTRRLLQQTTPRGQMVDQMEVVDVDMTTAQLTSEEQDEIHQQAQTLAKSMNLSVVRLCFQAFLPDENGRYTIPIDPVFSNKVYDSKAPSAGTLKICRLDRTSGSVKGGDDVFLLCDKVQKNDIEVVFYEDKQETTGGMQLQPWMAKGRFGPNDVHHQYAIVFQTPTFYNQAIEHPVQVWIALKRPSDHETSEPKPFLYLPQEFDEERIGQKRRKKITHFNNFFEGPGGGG

The target in experiment [7] is GST-Hu-p50 (Homo sapiens, UniProt P19838 7-356).
Sequence of GST-Hu-p50 (P19838 7-356): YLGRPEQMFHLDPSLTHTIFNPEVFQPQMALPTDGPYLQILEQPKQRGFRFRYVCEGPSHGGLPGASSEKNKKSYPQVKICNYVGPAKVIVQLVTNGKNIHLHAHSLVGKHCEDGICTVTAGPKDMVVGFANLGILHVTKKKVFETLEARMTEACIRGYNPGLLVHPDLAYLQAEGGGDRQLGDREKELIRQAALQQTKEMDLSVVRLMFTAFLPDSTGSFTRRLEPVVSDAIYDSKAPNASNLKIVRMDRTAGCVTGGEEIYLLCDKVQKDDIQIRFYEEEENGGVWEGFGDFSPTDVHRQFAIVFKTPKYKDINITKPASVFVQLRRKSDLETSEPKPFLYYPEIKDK

In the case of “CCGATTAACATCACAAAATTCCCTGATGTTAATCGGGTCTTGATTCGCTTGACGCTGCTG”, the binding signal amounted to 5.93 z-score in experiment [1]; 8.61 z-score in experiment [2]; 8.58 z-score in experiment [3]; 5.01 z-score in experiment [4]; 6.16 z-score in experiment [5]; 6.82 z-score in experiment [6]. The sequence also showed a binding signal in experiment [7] of 6.04 z-score.
Take “CCGATTAACATCAGAAATCCCCATGATGTTAATCGGGTCTTGATTCGCTTGACGCTGCTG”: the binding signal in experiment [1] is 8.63 z-score; in experiment [2] it was 9.17 z-score; in experiment [3], 9.84 z-score; in experiment [4], 4.52 z-score; in experiment [5], 8.03 z-score; in experiment [6] it was 6.3 z-score. The same sequence registered a binding signal in experiment [7] of 6.99 z-score.
Regarding “CCGATTAACATCAGGACGTCCCCTGATGTTAATCGGGTCTTGATTCGCTTGACGCTGCTG”, the binding signal was found to be 7.08 z-score in experiment [1]; 6.03 z-score in experiment [2]; 4.26 z-score in experiment [3]; 2.18 z-score in experiment [4]; 5.29 z-score in experiment [5]; 7.4 z-score in experiment [6]. For the same sequence, in experiment [7], the binding signal was found to be 4.57 z-score.
For “CCGATTAACATCAGGGGAACCCATGATGTTAATCGGGTCTTGATTCGCTTGACGCTGCTG”, the binding signal in experiment [1] amounted to 7.48 z-score; in experiment [2], 5.77 z-score; in experiment [3] it was 6.55 z-score; in experiment [4] it was 4.47 z-score; in experiment [5], 8.55 z-score; in experiment [6], 4.7 z-score. The binding signal in experiment [7] was 4.58 z-score.
Consider “CCGATTAACATCAGGGGGGTTAATGATGTTAATCGGGTCTTGATTCGCTTGACGCTGCTG”, for which the binding signal in experiment [1] amounted to 4.64 z-score; in experiment [2], 4.44 z-score; in experiment [3], 4.14 z-score; in experiment [4], 3.92 z-score; in experiment [5] it was 6.25 z-score; in experiment [6], 4.51 z-score. For the same sequence, the binding signal in experiment [7] worked out at 4.97 z-score.
In the case of “CCGATTAACATCAAATATCCCCCTGATGTTAATCGGGTCTTGATTCGCTTGACGCTGCTG”, the binding signal in experiment [1] worked out at 8.79 z-score; in experiment [2], 8.51 z-score; in experiment [3] it was 8.83 z-score; in experiment [4], 8.39 z-score; in experiment [5], 7.63 z-score; in experiment [6] it was 6.9 z-score. In experiment [7], the binding signal was 6.58 z-score.
On to “CCGATTAACATCACCCCCGCCCCTGATGTTAATCGGGTCTTGATTCGCTTGACGCTGCTG”, for which the binding signal in experiment [1] is 4.47 z-score; in experiment [2], 3.37 z-score; in experiment [3], 3.72 z-score; in experiment [4], 6.71 z-score; in experiment [5], 4.74 z-score; in experiment [6], 4.27 z-score. The sequence further displayed a binding signal in experiment [7] of 3.7 z-score.
For “CCGATTAACATCAGGGGTACCCCTGATGTTAATCGGGTCTTGATTCGCTTGACGCTGCTG”, the binding signal in experiment [1] worked out at 7.75 z-score; in experiment [2], 3.69 z-score; in experiment [3] it was 2.78 z-score; in experiment [4] it was 6.06 z-score; in experiment [5], 5.81 z-score; in experiment [6], 6.3 z-score. The same sequence gave a binding signal in experiment [7] of 3.73 z-score.
In the case of “CCGATTAACATCAGGGGGACAACTGATGTTAATCGGGTCTTGATTCGCTTGACGCTGCTG”, the binding signal in experiment [1] was 5.19 z-score; in experiment [2], 5.15 z-score; in experiment [3], 4.83 z-score; in experiment [4], 6.16 z-score; in experiment [5], 3.66 z-score; in experiment [6] it was 4.24 z-score. The binding signal in experiment [7] amounted to 4.46 z-score.
For the sequence “CCGATTAACATCAGGGGGATAACTGATGTTAATCGGGTCTTGATTCGCTTGACGCTGCTG”, the binding signal is 6.6 z-score in experiment [1]; 4.96 z-score in experiment [2]; 5.96 z-score in experiment [3]; 6.99 z-score in experiment [4]; 7.19 z-score in experiment [5]; 5.34 z-score in experiment [6]. The binding signal in experiment [7] came to 5.17 z-score.
Consider “CCGATTAACATCAAAAACCCCCTTGATGTTAATCGGGTCTTGATTCGCTTGACGCTGCTG”, for which the binding signal was 10.4 z-score in experiment [1]; 10.3 z-score in experiment [2]; 10.9 z-score in experiment [3]; 2.93 z-score in experiment [4]; 10.9 z-score in experiment [5]; 9.31 z-score in experiment [6]. The binding signal in experiment [7] worked out at 8.33 z-score.
As for “CCGATTAACATCAAATATCCCCTTGATGTTAATCGGGTCTTGATTCGCTTGACGCTGCTG”, the binding signal in experiment [1] stood at 8.05 z-score; in experiment [2], 8.3 z-score; in experiment [3] it was 9.01 z-score; in experiment [4] it was 3.88 z-score; in experiment [5], 6.97 z-score; in experiment [6], 6.2 z-score. In experiment [7], this sequence yielded a binding signal of 6.19 z-score.
For the sequence “CCGATTAACATCAGGAGCCCCCCTGATGTTAATCGGGTCTTGATTCGCTTGACGCTGCTG”, the binding signal in experiment [1] came to 5.02 z-score; in experiment [2], 3.27 z-score; in experiment [3], 2.66 z-score; in experiment [4], 2.66 z-score; in experiment [5], 6.02 z-score; in experiment [6], 5.04 z-score. The binding signal in experiment [7] came to 4.41 z-score.
